ARNT TACC3 PPI: disruptors of ARNT/TACC3 protein interaction, primary screen, biochemical, AlphaScreen, single concentration | Transforming acidic coiled-coil-containing protein 3 (Homo sapiens), Q9Y6A5 | AlphaScreen His-ARNT PAS-B/GST-TACC3 binding, luminescence; TACC3 fragment carries E629A point mutation | inhibition, % at 9.99 µM | 390,000 tested, 0.66% active | AID 623870, 2012;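 active means mean inhibition of replicates at least 50% and at least half of replicates each reaching 50%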;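 further: 0% = complete ARNT plus TACC3 wells and 100% = ARNT alone without TACC3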
PDI turbidity: inhibitors of human PDI, primary screen, biochemical, turbidity, single point, plate reader. Protein disulfide-isomerase (Homo sapiens), P07237. PDI insulin aggregation turbidity, A650, 90 min. inhibition, % at 10 µM. 350,000 tested, 0.052% active. AID 588391, 2011;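 active means mean inhibition across replicates of 30% or more, whatever share of single replicates reach that level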
NRP1-CendR mod: modulators of CendR peptide binding to NRP-1, primary screen, biochemical, fluorescence polarization, uHTS; FAM-RPARPAR peptide binding to NRP-1; AID 602438, 2012; inhibition, % at 25 µM; 360,000 tested, 0.85% active; Neuropilin-1 (Homo sapiens), O14786;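 active means inhibition or corrected inhibition above about 18%, plus a signal ratio from 0.5 to 1.5, limit read from the data, passing the limit was not always enough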
Target sequence (O14786 whole entry, looked up): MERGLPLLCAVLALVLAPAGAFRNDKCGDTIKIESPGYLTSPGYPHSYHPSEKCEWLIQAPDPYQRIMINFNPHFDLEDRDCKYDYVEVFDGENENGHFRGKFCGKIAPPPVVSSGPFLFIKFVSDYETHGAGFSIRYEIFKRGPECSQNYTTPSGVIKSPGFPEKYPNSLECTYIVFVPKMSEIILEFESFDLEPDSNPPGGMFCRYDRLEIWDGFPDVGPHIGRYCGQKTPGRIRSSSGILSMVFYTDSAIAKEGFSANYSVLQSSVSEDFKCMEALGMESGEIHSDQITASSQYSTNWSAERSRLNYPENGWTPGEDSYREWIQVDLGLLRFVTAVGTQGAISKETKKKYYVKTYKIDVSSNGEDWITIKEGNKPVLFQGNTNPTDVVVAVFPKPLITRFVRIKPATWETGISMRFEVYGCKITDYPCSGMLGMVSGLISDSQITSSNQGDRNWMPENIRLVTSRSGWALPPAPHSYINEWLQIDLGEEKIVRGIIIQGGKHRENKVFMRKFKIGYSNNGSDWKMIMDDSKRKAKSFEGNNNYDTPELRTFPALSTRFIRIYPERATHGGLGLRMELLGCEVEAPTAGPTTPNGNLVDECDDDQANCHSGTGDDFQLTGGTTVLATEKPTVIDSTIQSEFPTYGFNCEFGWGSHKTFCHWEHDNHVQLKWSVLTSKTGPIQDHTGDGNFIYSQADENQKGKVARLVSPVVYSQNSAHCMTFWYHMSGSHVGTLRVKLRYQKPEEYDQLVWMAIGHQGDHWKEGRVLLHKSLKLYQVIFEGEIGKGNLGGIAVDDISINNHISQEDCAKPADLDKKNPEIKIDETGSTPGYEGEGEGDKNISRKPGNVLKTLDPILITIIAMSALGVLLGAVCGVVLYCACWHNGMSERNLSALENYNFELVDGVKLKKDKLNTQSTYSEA
ERp5 inh: inhibitors of ERp5-driven insulin aggregation, primary screen, biochemical, turbidity, absorbance 650 nm, single point | inhibition, % at 9.99 µM | AID 651711, 2012 | 350,000 tested, 0.05% active | 90 min | Protein disulfide-isomerase A6 (Homo sapiens), Q15084;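 active means mean replicate inhibition above about 25%, with every replicate also reaching it, limit read from the data, passing the limit was not always enough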
PglD inh: C. jejuni PglD acetyltransferase inhibitors, primary screen, biochemical, DTNB colorimetric, single point. AID 602405, 2012. 360,000 tested, 0.098% active. inhibition, % at 12.5 µM. purified PglD enzyme, DTNB colorimetric CoA detection. UDP-N-acetylbacillosamine N-acetyltransferase PglD (Campylobacter jejuni); in the data active means inhibition above about 16%, passing the limit was not always enough
ALR H2O2 inh: inhibitors of human ALR sulfhydryl oxidase, primary screen, biochemical, H2O2 detection, HRP-luminol luminescence, single point | 290,000 tested, 3.8% active | AID 485317, 2010 | inhibition, % (concentration not given with the values) | purified ALR, DTT oxidation | FAD-linked sulfhydryl oxidase ALR (Homo sapiens), P55789;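 active means mean replicate inhibition above about 79%, with every replicate also reaching it, limit read from the data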
The depositor's hits bear a star; x = no result given. Shown is part of a subset that was picked to be rich in hits.

SMILES	ARNT TACC3 PPI	PDI turbidity	NRP1-CendR mod	ERp5 inh	PglD inh	ALR H2O2 inh
Cc1ccc(C)c(NC(=S)Nc2ncccc2C)c1	11.3	7.9	-3.6	-3.7	x	79.5*
CCC(=O)N1CCc2cc(S(=O)(=O)CCC(=O)Nc3cccc(F)c3)ccc21	-2.8	-2.0	5.5	x	-2.0	97.9*
c1ccc2c(-c3c[nH]c4ccccc34)c3ccccc3nc2c1	-9.4	3.6	-4.3	x	0.8	-0.3
CC(O)CC(C(=O)NNc1ccccc1)C(=O)NNc1ccccc1 (stereo unspecified)	1.0	-6.3	-4.4	-6.1	x	99.1*
CC1(C)CC(Nc2ccc(Nc3ccccc3)cc2)CC(C)(C)N1	x	-13.3	-2.1	1.4	x	99.0*
Cc1noc(C)c1NC(=O)Nc1ccc2c(c1)C(=O)N([C@H](C)CO)C[C@@H](C)[C@H](CN(C)Cc1ccc(C(=O)Nc3ccccc3N)cc1)O2	x	x	x	0.5	x	x
C[C@H](CO)N1C[C@H](C)[C@H](CN(C)C(=O)CC2CC2)Oc2ncc(-c3ccc(C#N)cc3)cc2C1=O	-15.9	x	x	5.3	-2.1	x
O=C(N/N=C\c1ccc(F)cc1)c1ccc(Cn2cc(Br)c([N+](=O)[O-])n2)o1	x	-3.6	-7.3	3.3	2.8	10.8
Cc1ccc(-c2[nH]c(-c3ccc(C(=O)O)cc3)nc2-c2ccccc2)cc1	1.6	0.9	-2.7	-4.7	x	99.3*
COc1cc(CNn2c(C)n[nH]c2=S)cc(Cl)c1OCc1ccc(F)cc1	-3.6	-9.3	-1.4	x	-2.6	-6.3
C=CCn1c(SCC(=O)c2ccc(O)c(O)c2)nnc1-c1ccccc1OC	-0.5	-2.4	-75.6	0.1	3.8	64.4
Cc1[nH]c2ccccc2c1SCc1ccccc1	18.9	x	-3.0	-4.6	-0.5	99.2*
C[C@@H]1CN([C@H](C)CO)C(=O)c2cccc(NS(=O)(=O)c3cccs3)c2O[C@H]1CN(C)C(=O)Nc1ccc(F)cc1	-5.0	x	x	2.4	4.2	x
Cc1ccc(S(=O)(=O)Nc2ccc(N3CCCCC3)cc2)cc1	14.9	-5.0	-8.7	1.3	-1.6	98.3*
COCC(=O)Nc1ccc2c(c1)OC[C@@H](C)N(C(=O)c1ccccn1)C[C@H](C)[C@@H](OC)CN(C)C2=O	21.3	x	x	x	-0.2	x
COc1ccc(CN(C)C[C@@H]2Oc3c(NC(=O)NC4CCCCC4)cccc3C(=O)N([C@@H](C)CO)C[C@@H]2C)cc1	6.0	x	x	1.0	5.8	x
CCOC(=O)Nc1ccc2c(c1)N(C(=O)N1CCN(C)CC1)c1ccccc1S2	3.6	-2.3	-1.6	x	-0.3	97.8*
Cn1cccc1-c1nc2ccc(NC(=O)c3cccs3)cc2[nH]1	36.4*	3.2	-13.5	x	5.6	7.7
Cc1ccc(CN2CCN(CC(=O)NC(C)CCc3ccccc3)C2=O)cc1 (stereo unspecified)	4.6	-2.1	1.9	-3.0	-5.0	-5.9
C[C@@H]1CN([C@H](C)CO)C(=O)c2cc(C#CC3CC3)cnc2O[C@@H]1CN(C)C(=O)CC1CC1	26.1	x	x	-4.1	-3.8	x
CCn1c(SCC(=O)Nc2nccs2)nnc1-c1ccc(C)cc1	-9.8	2.3	-4.3	x	0.2	-7.4
Cc1ccccc1-c1nc(CN2CCC(C(=O)NCCN3CCOCC3)CC2)c(C)o1	2.9	-0.6	2.2	2.1	x	-5.3
Nc1ccc(-c2nc3ccc(C(=O)O)cc3s2)cc1	-2.2	-5.2	-8.1	-1.9	x	98.6*
CC(=O)c1ccc2c(c1)N(CCCN(C)C)c1ccccc1S2	5.1	0.6	17.2	1.3	-6.1	x
O=C(O)c1nn(-c2ccc(Cl)cc2)ccc1=O	x	-2.0	19.2*	x	-0.1	-6.7
SMILES	ARNT TACC3 PPI	PDI turbidity	NRP1-CendR mod	ERp5 inh	PglD inh	ALR H2O2 inh
C[C@H]1CN([C@@H](C)CO)C(=O)c2cc(NC(=O)Nc3ccc4c(c3)OCO4)ccc2O[C@H]1CN(C)C(=O)NC1CCCCC1	-3.7	x	x	4.8	3.3	x
Cc1cc2c(=O)[nH]cnc2s1	-0.4	-1.7	43.2*	x	x	-2.8
N#C[C@@H]1[C@H](c2ccccc2-c2ccccc2)[C@H](CO)N1C(=O)NC1CCCCC1	x	x	x	-1.6	x	x
CN1CC(=O)N(CC(=O)Nc2ccc(N(C)C)cc2)c2ccccc2C1=O	4.7	-9.1	2.8	x	0.5	98.9*
CC1CC(C)CN(S(=O)(=O)c2cc3c4c(c2)CCN4C(=O)CC3)C1 (stereo unspecified)	-1.5	-2.6	25.1*	-2.1	-4.8	-3.5
O=C(O)c1ccc(/C=C/C(=O)c2ccc3c(c2)OCCCO3)cc1	4.3	-8.4	-15.1	3.1	0.0	97.2*
COc1ccccc1CCC(=O)Oc1ccccc1C#N	-3.7	0.9	-1.3	4.0	2.9	84.9*
C[C@@H]1CN([C@H](C)CO)C(=O)Cc2cc(NS(=O)(=O)c3cn(C)cn3)ccc2O[C@@H]1CN(C)S(C)(=O)=O	-10.4	x	x	-2.6	-1.2	x
CC1=CC(=Nc2c(C)n(C)n(-c3ccccc3)c2=O)C=C(C)C1=O	-7.6	1.6	8.0	0.1	12.3	98.8*
Cc1ccc(NC(=O)C(C)SCc2nc3sc(C)c(C)c3c(=O)[nH]2)nc1 (stereo unspecified)	-2.5	5.1	-45.9	-3.4	x	98.7*
CCCCc1c(O)c2ccccc2[nH]c1=O	-19.8	11.3	16.6	x	1.1	x
CCc1ccc(S(=O)(=O)/N=C2/C=C(Sc3ncn[nH]3)C(=O)c3ccccc32)cc1	35.8*	-21.8	10.4	x	x	-56.8
Cc1cccc(NCC(=O)NNC(=S)Nc2ccccc2)c1	46.9*	-7.8	1.7	-4.2	x	37.1
CCCC(=O)Nc1ccc(-c2ccc(NC(=O)CCC)cc2)cc1	-4.7	-4.2	18.1	x	-10.4	x
Cc1nc(Cl)cc(N/N=C/c2ccc(O)cc2)n1	20.5	3.8	6.1	2.5	-6.2	98.8*
O=C(CSCC(=O)N1CCOCC1)Nc1nc(-c2ccc3c(c2)OCO3)cs1	36.6	x	-4.1	6.8	0.1	97.4*
COc1ccc(S(=O)(=O)N[C@@H]2CC[C@@H](CCn3cc(C(C)C)nn3)O[C@@H]2CO)cc1	-10.2	x	x	3.0	4.8	x
O=C(Cc1ccccn1)N[C@H]1CC[C@H](CCn2cc(-c3cccnc3)nn2)O[C@@H]1CO	13.7	x	x	3.1	-1.3	x

Compound activity deposited in PubChem BioAssay by several laboratories.
